{
  "source": "paper PMC12136788",
  "binders": {"B1": {"name": "chr16:5009651:5009652:-_ENSMUSG00000022540_ENSMUST00000023191|mus_hu|FALSE|FALSE (ssRNA)", "RNA": "GGGAGUUCUACAGUCCGACGAUCUGCAGGGAGACGGUGAAGUAGACCAGGGCGUCGUUGAGCCAGGGGAUCACGCACUCCACUUUGUGCACGUGGCUCACCUCCAGGCGCUGAGAGCCCCACUCGAACAUGGCCCCAGGGCUACAACAGAGGAUUGAGCAUCA"}, "B2": {"name": "133220860_133220980_1226_CDS_ENSMUSG00000043257_ENSMUST00000062118|mouse|control|control (ssRNA)", "RNA": "GGGAGUUCUACAGUCCGACGAUCGUAUAUUAGAGGAAGGUCCCAGGAGCACCAUGGGGGUGCAUUUUCUCCUGCAAGCCGGUAGCCUUUGUCGGCAGCUAGCUGCAGCAAGGGCUCAGGGAUGGAGGGGGCUGAGCCUGGUGACAACAGAGGAUUGAGCAUCA"}, "B3": {"name": "chr7:141441981:141441982:+_ENSG00000106028_ENST00000265304|hu_mus|hu_hu_hu_mus_False|48_88 (ssRNA)", "RNA": "GGGAGUUCUACAGUCCGACGAUCCUCAUGUCUUACAAACUGACGAAGUACCUGUAACACAGGUCUUCGAAACAUGGCUUCUGUUUUCUUUUCUUACUAAUCUUUAGGCUUUUCCUAAAGGAAAGAAAGAAAAGAGAAAAAUGACAACAGAGGAUUGAGCAUCA"}, "B4": {"name": "chr17:56552419:56552420:-_ENSMUSG00000013236_ENSMUST00000086828|mus_mus|mus_mus_mus_hu_False|78_78 (ssRNA)", "RNA": "GGGAGUUCUACAGUCCGACGAUCAAAAAAUACACUAUUUAAAAAAAAUGAAAUGUCAGAAAAAGAAGUUACACUGAGAGUUUUAAAAGAAAGCUGGAUUCUGGUCCCAGCCCAGUGUCCCCAGGCUGCAGAGCGGGGAGGAGCCAACAGAGGAUUGAGCAUCA"}, "B5": {"name": "chr17:56552419:56552420:-_ENSMUSG00000013236_ENSMUST00000086828|mus_mus|mus_mus_mus_hu_False|18_78 (ssRNA)", "RNA": "B4 RNA with U117G, C119A, C120G, C121G, A122C, G123A, C125G, U126G"}, "B6": {"name": "chr17:56552419:56552420:-_ENSMUSG00000013236_ENSMUST00000086828|mus_mus|mus_mus_mus_hu_False|38_78 (ssRNA)", "RNA": "B4 RNA with U98A, U99A, C100A, U101A, G102A, G103A, U104A, C105U, C106G"}, "B7": {"name": "chr17:56552419:56552420:-_ENSMUSG00000013236_ENSMUST00000086828|mus_mus|mus_mus_mus_hu_False|48_78 (ssRNA)", "RNA": "B4 RNA with G88A, G92A, C93U, U94A, G95A"}, "B8": {"name": "chr4:153332861:153332862:-_ENSG00000109670_ENST00000281708|hu_mus|FALSE|FALSE (ssRNA)", "RNA": "GGGAGUUCUACAGUCCGACGAUCCUCCUCUUGAUGUCUCGCUUGCUGCUGUGGAUCCUCCUCAACCACGCGAUUCAUCUGUCCCUCAUCAACCUGGCUUGAGGAAGCAUUCCCUCUCAGAGAGCCUCCAGUUCGUCGUCUUUUCAACAGAGGAUUGAGCAUCA"}, "B9": {"name": "46544062_46544572_2905_CDS_ENSG00000123200_ENST00000242848|human|control|control (ssRNA)", "RNA": "GGGAGUUCUACAGUCCGACGAUCUUCUUGAGGUCGUACAACUUGGCUCAAGAGUCUGUGUUUUUCAUUUUUAUCAUCUCCACUGUUGUAGGCAUCACUGUCCGGAGAAUGUUCACGCCGGCGCUUCGGGGACUGUCUAGGGCUCAACAGAGGAUUGAGCAUCA"}, "B10": {"name": "chr2:180329438:180329439:+_ENSMUSG00000049401_ENSMUST00000029087|mus_mus|FALSE|FALSE (ssRNA)", "RNA": "GGGAGUUCUACAGUCCGACGAUCCUCAGAGACACCCUGAGGAUCUGGCUCCCCUGGGACCUGCUCCUGCCUGUUCCCCUCCAACUUCCUCUUCUUGCUUUCUUUGGGACUCGGGGACUUAGCCUCAUGCCUUUGGUCCCCAUCCAACAGAGGAUUGAGCAUCA"}, "B11": {"name": "chr3:150289932:150289933:+_ENSG00000144895_ENST00000460851|hu_hu|hu_hu_hu_mus_False|18_28 (ssRNA)", "RNA": "GGGAGUUCUACAGUCCGACGAUCCUUGUAGUUUUUAACAUCCCAUACUUCCAUUUGUCCUCGAAGAUUUCCAAAUCCAGCCAGCACUAAUAUAUGUCCAUGAGGGCUAUAGUAGGCUGCAUUACGAGGACCAGUCCCAAAGUCCAACAGAGGAUUGAGCAUCA"}, "B12": {"name": "chr16:94664382:94664383:+_ENSMUSG00000040785_ENSMUST00000117648|mus_hu|FALSE|FALSE (ssRNA)", "RNA": "GGGAGUUCUACAGUCCGACGAUCAAAAGCUGGUGCUGAAGAUGAAUCUGACACUGGUUUAGACUUUACAUCUGGUUUAAAUUCCCUAGCAGCUGGAUUCAGUUGUAGUUUAACUCGUACAUACUCCCCUGCUUUUGAAAUUUCCAACAGAGGAUUGAGCAUCA"}, "B13": {"name": "chr11:88707168:88707169:-_ENSMUSG00000018428_ENSMUST00000018572|mus_mus|FALSE|FALSE (ssRNA)", "RNA": "GGGAGUUCUACAGUCCGACGAUCAAGGGGAAGAGCGAACGCAACUGGAUUGCCAUCUUGGAGUCAGUCGAUGUGAAGUAGCUACACCUGCUCCUGGGCGACCGUCUAGGCACUCAAUCCUCCCGCCACCGCCCCCUGGCCCCCCAACAGAGGAUUGAGCAUCA"}, "B14": {"name": "chr3:184044699:184044700:+_ENSG00000114867_ENST00000411531|hu_hu|motif|central (ssRNA)", "RNA": "GGGAGUUCUACAGUCCGACGAUCAUUAUCUGUGCUUUCUGUGGGUACCGCUUGUUGAAGGGCUGAGAAGCGAUUCAAAGUACGGGUAGCUGGGCGAGCAGCUUCUGAUGCUGCGUCUGAGGGCUUGGCUCCUGAGCCUCCGCUCAACAGAGGAUUGAGCAUCA"}, "B15": {"name": "chrX:77155053:77155054:+_ENSG00000131174_ENST00000481445|hu_hu|motif|central (ssRNA)", "RNA": "GGGAGUUCUACAGUCCGACGAUCCGAACUUGGAGACGAUUUAGUGCGCUUUUGACCAAGGGAAACAUCGUGAAGGUGAAGCGGGAACUGCGGCAAUACAGCUGCUGCUUUGGUGCCAAUUCGCUUCAGGUACCCUUGAAGUGACAACAGAGGAUUGAGCAUCA"}, "B16": {"name": "chr2:153237265:153237266:-_ENSMUSG00000061411_ENSMUST00000109784|mus_mus|mus_mus_mus_hu_False|18_78 (ssRNA)", "RNA": "GGGAGUUCUACAGUCCGACGAUCAAAAAAAAAAAAAAAAAAGUGUCCUUGUGCCCAAAGUCUCAGAUGCUUGGAGUGUGGCUAGAAACAGCUCUUUUGGAUCCCACCUCUUUCAAAAAACAGUGUAACCAACUGGUGAGGCAGCAACAGAGGAUUGAGCAUCA"}, "B17": {"name": "chr2:153237265:153237266:-_ENSMUSG00000061411_ENSMUST00000109784|mus_mus|mus_mus_mus_hu_False|18_28 (ssRNA)", "RNA": "B16 RNA with A66G, A115G"}, "B18": {"name": "chr2:153237265:153237266:-_ENSMUSG00000061411_ENSMUST00000109784|mus_mus|mus_mus_mus_hu_False|18_58 (ssRNA)", "RNA": "B16 RNA with A66G, U78C, G79A"}, "B19": {"name": "chr2:153237265:153237266:-_ENSMUSG00000061411_ENSMUST00000109784|mus_mus|mus_mus_mus_hu_False|18_18 (ssRNA)", "RNA": "B16 RNA with A66G"}, "B20": {"name": "chr2:153237265:153237266:-_ENSMUSG00000061411_ENSMUST00000109784|mus_mus|mus_mus_mus_hu_False|1_18 (ssRNA)", "RNA": "B16 RNA with A66G, G137A, A138G, G140C, C141A, A142G"}, "B21": {"name": "chr5:71490711:71490712:+_ENSG00000131711_ENST00000296755|hu_hu|motif|central (ssRNA)", "RNA": "GGGAGUUCUACAGUCCGACGAUCCACAGGAGUGGGCACCUGGCCAGUGAGAUCCUUUUGGGUGGCCAGUGGCUGCUUCAGAAAGUCGGGAUGUUUGAGCUUUUCCAACCCUUCCAGGAUGUUGUACUGGGUGCUGUUCCCAGGCAACAGAGGAUUGAGCAUCA"}, "B22": {"name": "chr11:46405157:46405158:+_ENSG00000110492_ENST00000395566|hu_hu|hu_hu_hu_mus_False|8_58 (ssRNA)", "RNA": "GGGAGUUCUACAGUCCGACGAUCCCCUCCCCACUUUGGGCACUUGGUGUGGGCGUGAGAGGACAGGCGUGAUUGACAAAGCUAACGGGAAGACAAAAGGCACUGGUGGGUUAUAUCUUGGGCCUGUGAGAGGGAGGGGCUCCGCAACAGAGGAUUGAGCAUCA"}},
  "note": "Changes are numbered by the printed parent chain. Whole data set: some 24,000 sequences, median “enrichment r” near 0.99, cut for the highest 2% near 3.7. The sample holds the highest values, similar sequences and a random draw of the others, so the mix is not that of the screen.",
  "data": [
    {"molecular_target": "T1, UNK ZnF1-3 (human, UniProt Q9C0B0 31-174)", "T1 sequence": "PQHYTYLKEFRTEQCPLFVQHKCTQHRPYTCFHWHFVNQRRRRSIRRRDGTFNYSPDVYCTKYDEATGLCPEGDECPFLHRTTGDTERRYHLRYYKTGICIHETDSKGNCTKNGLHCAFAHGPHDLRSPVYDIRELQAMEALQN", "assay": "nsRBNS (natural sequence RNA bind-n-seq); RBNS binding buffer (assumed for nsRBNS): 25 mM Tris pH 7.5, 150 mM KCl, 3 mM MgCl2, 0.01% Triton X-100, 500 ug/ml BSA, 20 U/ml SUPERase-In, 4 C; UNK is unkempt and MSI1 is Musashi-1; names of the RNAs are library labels; protein concentration not given here; high values mean tight binding", "units": {"binding signal": "enrichment R"}, "values": [
      {"binder": "B1", "binding signal": 0.75},
      {"binder": "B2", "binding signal": 1.08},
      {"binder": "B3", "binding signal": 0.351},
      {"binder": "B4", "binding signal": 4.51},
      {"binder": "B5", "binding signal": 3.82},
      {"binder": "B6", "binding signal": 9.26},
      {"binder": "B7", "binding signal": 9.32},
      {"binder": "B8", "binding signal": 0.439},
      {"binder": "B9", "binding signal": 0.885},
      {"binder": "B10", "binding signal": 0.716},
      {"binder": "B11", "binding signal": 0.862},
      {"binder": "B12", "binding signal": 1},
      {"binder": "B13", "binding signal": 1.08},
      {"binder": "B14", "binding signal": 0.754},
      {"binder": "B15", "binding signal": 0.887},
      {"binder": "B16", "binding signal": 4.87},
      {"binder": "B17", "binding signal": 3.55},
      {"binder": "B18", "binding signal": 4.98},
      {"binder": "B19", "binding signal": 5.16},
      {"binder": "B20", "binding signal": 6.33},
      {"binder": "B21", "binding signal": 1.1},
      {"binder": "B22", "binding signal": 3.13}
    ]}
  ]
}
